Results filed as inconclusive are left out. Activity calls are given as the source filed them. Unless noted, calls come from the whole dose curve.
Columns and labels:
[1] = qHTS assay to identify small molecule agonists of the vitamin D receptor (VDR) signaling pathway - cell viability counter screen (AID 743224; active = well fitted curve in the direction sought with a large enough effect in the repeat runs; an effect the other way counts as inactive or inconclusive; note: series mostly up to about 63 µM; % is set by controls: 0 for no effect and ±100 for the full control effect; nearly all actives have a fitted effect of over 50% in size)
Method in brief: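 Cells: VDR-bla, 2,000/well, settled 4 h. Treatment: compounds in DMSO, 16 h, 37C/5% CO2. Readout: CellTiter-Glo luminescence after 30 min RT.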

[2] = qHTS assay to identify small molecule agonists of the NFkB signaling pathway (AID 1159509; active = well fitted curve in the direction sought with a large enough effect in the signal ratio in the repeat runs, not every such curve was filed as active; the % refers to the signal ratio; note: series mostly up to about 61 µM; % is set by controls: 0 for no effect and ±100 for the full control effect)
Method in brief: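 Beta-lactamase reporter assay run in quantitative high-throughput format on an NF-kB-responsive ME-180 line, with 5 hr compound treatment and a FRET-based blue/green fluorescence readout.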

[3] = qHTS assay to identify small molecule agonists of the NFkB signaling pathway - cell viability counter screen (AID 1159515); note: series mostly up to about 61 µM; % is set by controls: 0 for no effect and ±100 for the full control effect; nearly all actives have a fitted effect of over 55% in size
Method in brief: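 Cells are seeded (2,000 NFkB-bla ME-180 per well), rested overnight, and dosed with DMSO-dissolved compounds for 5 hr at 37 C. Viability is then read by CellTiter-Glo luminescence after 30 min at room temperature.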

[4] = qHTS assay to identify small molecule agonists of the endoplasmic reticulum stress response signaling pathway (AID 1159516; active = well fitted activation curve with a large enough effect in the signal ratio in the repeat runs, not every such curve was filed as active; the % refers to the signal ratio; note: % is set by controls: 0 for no effect and ±100 for the full control effect)
Method in brief: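 Cells are seeded at 1,500 per well and incubated overnight. Compounds in DMSO are added for 5 hr at 37 C, then beta-lactamase FRET substrate for 2 hr at room temperature, and fluorescence at 460 and 530 nm is measured.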

[5] = qHTS assay to identify small molecule agonists of the endoplasmic reticulum stress response signaling pathway - cell viability counter screen (AID 1159517);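 note: HeLa cells carrying an ER stress response element beta-lactamase reporter; series mostly up to about 61 µM; % is set by controls: 0 for no effect and ±100 for the full control effect; nearly all actives have a fitted effect of over 50% in size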
Method in brief: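 Cytotoxicity of test compounds toward ESRE-bla HeLa cells was assessed after 5 hr exposure. The luminescent CellTiter-Glo signal was measured 30 min after reagent addition.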

[6] = qHTS assay to identify small molecule antagonists of the retinoid-related orphan receptor gamma (ROR-gamma) signaling pathway - cell viability counter screen (AID 1159520; active = well fitted curve in the direction sought with a large enough effect in the repeat runs; an effect the other way counts as inactive or inconclusive; note: % is set by controls: 0 for no effect and ±100 for the full control effect; nearly all actives have a fitted effect of over 50% in size)
Method in brief: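 Tet-on ROR gamma CHO cells (1,000/well) were plated 4 hr, given compounds in DMSO for 2 hr at 37 C, then induced with 1 uM final doxycycline for 16 hr. Viability was read as ATP by CellTiter-Glo luminescence after 30 min.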

[7] = target: Nuclear receptor ROR-gamma (Homo sapiens) (UniProt P51449); assay: qHTS assay to identify small molecule antagonists of the retinoid-related orphan receptor gamma (ROR-gamma) signaling pathway (AID 1159521; active = well fitted curve in the direction sought with a large enough effect in the repeat runs; an effect the other way counts as inactive or inconclusive; note: nearly all actives have a fitted effect of over 50% in size; note: potency is the fitted concentration of half-maximal effect;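 for activity change, negative = inhibition: CHO cells with doxycycline inducible ROR-gamma driving an RORE luciferase reporter; top concentration of the series differs between compounds; % is set by controls: 0 for no effect and ±100 for the full control effect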)
Method in brief: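 Tet-on RORγ CHO cells carrying a ROR response element–luciferase reporter were pretreated with compounds for 2 h, then induced with 1 uM (final) doxycycline hyclate for 16 h at 37 C. Antagonism was read as decreased ONE-Glo luminescence.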

[8] = qHTS assay to identify small molecule agonists of the AP-1 signaling pathway - cell viability counter screen (AID 1159525); note: nearly all actives have a fitted effect of over 55% in size
Method in brief: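 Each titration point was normalised to DMSO and tetra n-octyl ammonium bromide controls. The read was Cell Titer Glo luminescence after 30 min at RT, following 5 h compound exposure of ME-180 AP-1-bla cells at 37 °C.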

[9] = qHTS assay to identify small molecule agonists of the AP-1 signaling pathway (AID 1159526); note: potency is the fitted concentration of half-maximal effect; for activation: % is set by controls: 0 for no effect and ±100 for the full control effect
[10] = qHTS assay to identify small molecule antagonists of the vitamin D receptor (VDR) signaling pathway - cell viability counter screen (AID 743225; active = well fitted curve in the direction sought with a large enough effect in the repeat runs; an effect the other way counts as inactive or inconclusive)
Method in brief: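 VDR-bla HEK 293T cells, 4 h pre-incubation at 37C, then compound plus 1-alpha,25-dihydroxyvitamin D3 (3 nM final) for 16 h. After the beta-lactamase FRET read, CellTiter-Glo was added to the same wells; luminescence after 30 min at room temperature.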

CCCC(=O)O[C@]1(C(=O)CCl)[C@@H](C)C[C@H]2[C@@H]3CCC4=CC(=O)C=C[C@]4(C)[C@@]3(F)C(=O)C[C@@]21C
inactive: outcome [1] | outcome [2] | outcome [3] | outcome [4] | outcome [5] | Potency [6] | outcome [8] | Potency [9]
active: Potency [7] 10.6 µM

CCC(C(=O)NC(N)=O)c1ccccc1 (centres undefined)
inactive: outcome [1] | outcome [2] | outcome [3] | outcome [4] | outcome [5] | Potency [6] | Potency [7] | outcome [8] | Potency [9]

COC(=O)CCCC(=O)O
inactive: outcome [1] | outcome [2] | outcome [3] | outcome [4] | outcome [5] | Potency [6] | Potency [7] | outcome [8] | Potency [9]

NC(=O)c1c(Cl)cccc1Cl
inactive: outcome [1] | outcome [2] | outcome [3] | outcome [4] | outcome [5] | Potency [6] | Potency [7] | outcome [8] | Potency [9]

CCCCc1ccc(N)cc1
inactive: outcome [1] | outcome [10] | outcome [2] | outcome [3] | outcome [4] | outcome [5] | Potency [6] | Potency [7] | outcome [8] | Potency [9]

N#CCc1ccccc1[N+](=O)[O-]
inactive: outcome [1] | outcome [2] | outcome [3] | outcome [4] | outcome [5] | Potency [6] | Potency [7] | outcome [8] | Potency [9]

CC(=O)N[C@@H](CCC(N)=O)C(=O)O
inactive: outcome [1] | outcome [2] | outcome [3] | outcome [4] | outcome [5] | Potency [6] | Potency [7] | outcome [8] | Potency [9]

C=C(C)[C@@H]1CCC2=CC(=O)C[C@@H](C)[C@]2(C)C1
inactive: outcome [1] | outcome [2] | outcome [3] | outcome [4] | outcome [5] | Potency [6] | Potency [7] | outcome [8] | Potency [9]

CCCCCCOC(=O)CC(CC(=O)OCCCCCC)(OC(=O)CCC)C(=O)OCCCCCC
inactive: outcome [2] | outcome [3] | outcome [4] | outcome [5] | Potency [6] | Potency [7] | outcome [8] | Potency [9]

OCC(O)[C@@H](O)[C@H](O)[C@H](O)CO[C@H]1O[C@H](CO)[C@@H](O)[C@H](O)[C@H]1O (some centres undefined)
inactive: outcome [1] | outcome [2] | outcome [3] | outcome [4] | outcome [5] | Potency [6] | Potency [7] | outcome [8] | Potency [9]

NCCN1CCNC1=O
inactive: outcome [1] | outcome [2] | outcome [3] | outcome [4] | outcome [5] | Potency [6] | Potency [7] | outcome [8] | Potency [9]

CCn1cc(C(=O)O)c(=O)c2cc(F)c(N3CCN(C)CC3)cc21
inactive: outcome [2] | outcome [3] | outcome [4] | outcome [5] | activity, negative = cytotoxicity [6] 0.209% [at 19 µM] | activity change, negative = inhibition [7] -0.847% [at 19 µM] | viability change, negative = cytotoxic [8] 2.53% [at 15.8 µM] | activation [9] 0.51% [at 15.8 µM]

N[C@@H](CS)C(=O)O
inactive: outcome [1] | outcome [2] | outcome [3] | outcome [4] | outcome [5] | Potency [6] | Potency [7] | outcome [8] | Potency [9]

COc1cccc(Br)c1
inactive: outcome [1] | outcome [2] | outcome [3] | outcome [4] | outcome [5] | Potency [6] | Potency [7] | outcome [8] | Potency [9]

COc1cc(C)cc(O)c1
inactive: outcome [1] | outcome [2] | outcome [3] | outcome [4] | outcome [5] | Potency [6] | Potency [7] | outcome [8] | Potency [9]

O=c1[nH]c2ccccc2c(=O)n1CCCl
inactive: outcome [1] | outcome [2] | outcome [3] | outcome [4] | outcome [5] | Potency [6] | Potency [7] | outcome [8] | Potency [9]

CN(C)C(=O)C(CCN1CCC(O)(c2ccc(Cl)cc2)CC1)(c1ccccc1)c1ccccc1
inactive: outcome [2] | outcome [3] | outcome [4] | outcome [5] | Potency [6] | Potency [7] | outcome [8] | Potency [9]

c1ccc2cnncc2c1
inactive: outcome [1] | outcome [2] | outcome [3] | outcome [4] | outcome [5] | Potency [6] | Potency [7] | outcome [8] | Potency [9]

CC(C)[N+](C)(C)CC(O)COc1cccc2ccccc12 (centres undefined)
inactive: outcome [1] | outcome [2] | outcome [3] | outcome [4] | outcome [5] | Potency [6] | Potency [7] | outcome [8] | Potency [9]

O=S(=O)(O)c1ccccc1O
inactive: outcome [1] | outcome [2] | outcome [3] | outcome [4] | outcome [5] | Potency [6] | Potency [7] | outcome [8] | Potency [9]

Cc1ccccc1C(=O)O
inactive: outcome [1] | outcome [2] | outcome [3] | outcome [4] | outcome [5] | Potency [6] | Potency [7] | outcome [8] | Potency [9]

C#CC(O)CCCCC (centres undefined)
inactive: outcome [1] | outcome [10] | outcome [2] | outcome [3] | outcome [4] | outcome [5] | Potency [6] | Potency [7] | outcome [8] | Potency [9]

c1cc(CN2CCCCC2)cc(OCCCNc2nc3ccccc3s2)c1
active: Potency [7] 26.6 µM | Potency [9] 26.8 µM
inactive: outcome [1] | outcome [2] | outcome [3] | outcome [4] | outcome [5] | Potency [6] | outcome [8]

COCCOC(=O)CC#N
inactive: outcome [1] | outcome [2] | outcome [3] | outcome [4] | outcome [5] | Potency [6] | Potency [7] | outcome [8] | Potency [9]

O=C(O)c1ccc[n+]([O-])c1
inactive: outcome [1] | outcome [2] | outcome [3] | outcome [4] | outcome [5] | Potency [6] | Potency [7] | outcome [8] | Potency [9]

C=C(C)C(=O)NCCCN(C)C
inactive: outcome [1] | outcome [10] | outcome [2] | outcome [3] | outcome [4] | outcome [5] | Potency [6] | Potency [7] | outcome [8] | Potency [9]

— PubChem BioAssay (Tox21)
